PubChem BioAssay AID1159580 (chemical genetic matrix, 2015)
Hit rate of the full screen: of about 5,500 compounds, about 2,000 (36%) were called active. Inconclusive results (about 18%) are left out. Cut-off read from the data, not from the text of the source: active = normalized growth mostly below about 0.91 (no sharp cut-off); inconclusive = no clear call, values can overlap the other calls; inactive = mostly above about 0.92. This is one part of the list.

Experiment: chemical genetic growth profiling, strain panel (AID 1159580);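 note: tested at 20 µM; growth read once vehicle control cultures reached saturation at 30 °C; 1 = growth at the plate median or of vehicle wells; lower values mean less growth of the strain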
Settings: S. cerevisiae deletion strains, growth OD

Measured: normalized growth

C[C@H]1C[C@@H](O)[C@]2(O)[C@@]13CC(=O)OC[C@@]2(C)[C@](C)(O)C(=O)C3
inactive: locus YAL021C, strain ccr4, active compounds read low 1.02 | locus YAL026C, strain drs2, active compounds read low 1.04 | locus YAL030W, strain snc1, active compounds read low 1.02 | locus YBL061C, strain skt5, active compounds read low 1.02 | locus YBR009C, strain hhf1, active compounds read low 1.02 | locus YBR023C, strain chs3, active compounds read low 1.03 | locus YBR171W, strain sec66, active compounds read low 1.03 | locus YBR231C, strain swc5, active compounds read low 1.03 | locus YBR279W, strain paf1, active compounds read low 1.03 | locus YCL011C, strain gbp2, active compounds read low 1.02 | locus YCL016C, strain dcc1, active compounds read low 1.02 | locus YCL061C, strain MRC1, active compounds read low 1.02 | locus YCL069W, strain vba3, active compounds read low 1.02 | locus YCR088W, strain abp1, active compounds read low 1.02 | locus YDL005C, strain med2, active compounds read low 1.03 | locus YDL040C, strain nat1, active compounds read low 1.02 | locus YDR001C, strain nth1, active compounds read low 1.02 | locus YDR069C, strain doa4, active compounds read low 1.04 | locus YDR137W, strain rgp1, active compounds read low 1.03 | locus YDR159W, strain sac3, active compounds read low 1.05 | locus YDR195W, strain ref2 1.02 | locus YDR297W, strain sur2, active compounds read low 1.03 | locus YDR334W, strain swr1, active compounds read low 1.03 | locus YDR335W, strain msn5, active compounds read low 1.03 | locus YDR392W, strain spt3, active compounds read low 0.974 | locus YEL003W, strain gim4, active compounds read low 1.04 | locus YEL037C, strain rad23, active compounds read low 1.03 | locus YEL061C, strain CIN8 (second series), active compounds read low 1.03 | locus YER015W, strain faa2, active compounds read low 1.02 | locus YER016W, strain bim1, active compounds read low 1.02 | locus YER111C, strain swi4, active compounds read low 1.04 | locus YER155C, strain BEM2 (second series), active compounds read low 1.05 | locus YFR010W, strain ubp6, active compounds read low 1.03 | locus YGL167C, strain pmr1, active compounds read low 1.02 | locus YGL173C, strain kem1, active compounds read low 1.02 | locus YGL227W, strain vid30, active compounds read low 1.03 | locus YGL240W, strain doc1, active compounds read low 1.02 | locus YGL253W, strain hxk2, active compounds read low 1.03 | locus YHR013C, strain ard1, active compounds read low 1.04 | locus YHR027C, strain rpn1, active compounds read low 1.02 | locus YHR030C, strain SLT2, active compounds read low 1.08 | locus YHR079C, strain IRE1, active compounds read low 1.05 | locus YHR142W, strain chs7, active compounds read low 1.04 | locus YJL092W, strain hpr5, active compounds read low 1.03 | locus YJL095W, strain BCK1 (second series), active compounds read low 1.03 | locus YJL095W, strain BCK1, active compounds read low 1.05 | locus YJL115W, strain asf1, active compounds read low 1.05 | locus YJL129C, strain trk1, active compounds read low 1.06 | locus YJL154C, strain vps35, active compounds read low 1.01 | locus YJL164C, strain tpk1, active compounds read low 1.02 | locus YJL166W, strain qcr8, active compounds read low 1.02 | locus YJL187C, strain SWE1, active compounds read low 1.02 | locus YJR066W, strain TOR1, active compounds read low 0.995 | locus YKL160W, strain elf1, active compounds read low 1.02 | locus YKR026C, strain gcn3, active compounds read low 1 | locus YKR091W, strain srl3, active compounds read low 1.02 | locus YLL001W, strain dnm1, active compounds read low 1.02 | locus YLL026W, active compounds read low 1.03 | locus YLL041C, strain sdh2, active compounds read low 1.02 | locus YLR027C, strain aat2, active compounds read low 1.02 | locus YLR113W, strain HOG1, active compounds read low 1.07 | locus YLR221C, strain rsa3, active compounds read low 1.03 | locus YLR258W, strain gsy2, active compounds read low 1.02 | locus YLR262C, strain YPT6 (second series), active compounds read low 1.03 | locus YLR320W, strain mms22, active compounds read low 1.03 | locus YLR342W, strain FKS1, active compounds read low 1.03 | locus YLR357W, strain rsc2, active compounds read low 1.07 | locus YLR370C, strain arc18, active compounds read low 1.02 | locus YLR384C, strain iki3, active compounds read low 1.02 | locus YML120C, strain ndi1, active compounds read low 1.01 | locus YMR058W, strain fet3, active compounds read low 1.03 | locus YMR125W, strain sto1, active compounds read low 1.05 | locus YMR129W, active compounds read low 1.02 | locus YMR205C, strain PFK2, active compounds read low 1.04 | locus YMR231W, strain pep5, active compounds read low 1.03 | locus YNL071W, strain lat1, active compounds read low 1.03 | locus YNL183C, strain NPR1, active compounds read low 0.984 | locus YNL209W, strain ssb2, active compounds read low 1.02 | locus YNL248C, strain rpa49, active compounds read low 1.03 | locus YNL322C, strain KRE1 (second series), active compounds read low 1.02 | locus YNR049C, strain mso1, active compounds read low 1.03 | locus YOR001W, strain rrp6, active compounds read low 1.03 | locus YOR070C, strain gyp1, active compounds read low 1.02 | locus YOR080W, strain dia2, active compounds read low 1.03 | locus YOR083W, strain WHI5, active compounds read low 1.01 | locus YOR106W, strain vam3, active compounds read low 1.02 | locus YOR231W, strain MKK1, active compounds read low 1.06 | locus YOR265W, strain rbl2, active compounds read low 1.02 | locus YOR270C, strain vph1, active compounds read low 1.09 | locus YOR290C, strain snf2, active compounds read low 0.993 | locus YPL051W, strain arl3, active compounds read low 1.02 | locus YPL078C, strain atp4, active compounds read low 1.03 | locus YPL106C, strain sse1, active compounds read low 1.02 | locus YPL240C, strain hsp82, active compounds read low 1.03 | locus YPL256C, strain CLN2, active compounds read low 1.05

Cc1nc(-c2ccc(-c3ccc(C(=O)N4CCc5cc6c(cc54)C4(CCN(C)CC4)CO6)cc3)c(C)c2)no1
inactive: locus YAL040C, strain CLN3, active compounds read low 0.967 | locus YDR363W, strain ESC2, active compounds read low 0.991 | locus YER002W, strain NOP16, active compounds read low 0.991 | locus YMR263W, strain SAP30, active compounds read low 1 | locus YNL175C, strain NOP13, active compounds read low 0.964 | locus YNL197C, strain WHI3, active compounds read low 0.989 | locus YNL224C, strain SQS1, active compounds read low 0.961 | locus YPL055C, strain LGE1, active compounds read low 1.04
active: locus YCL061C, strain MRC1 (second series), active compounds read low 0.902 | locus YJR075W, strain HOC1, active compounds read low 0.898 | locus YNL322C, strain KRE1, active compounds read low 0.64 | locus YOR083W, strain WHI5 (second series), active compounds read low 0.677 | locus YPL241C, strain CIN2, active compounds read low 0.907
